Broadly, the % Inhibition is the change of the read-out against control, counted positive when it falls.

Each structure is given as a SMILES string. Among all 150,000 compounds or so, about 540 (0.36%) showed an effect of 50% or more. For the sample, strong results were picked, then their nearest neighbours and some compounds at random.

The values that follow come from ChEMBL document CHEMBL4888484, “Replenishing the malaria drug discovery pipeline: Screening and hit evaluation of the MMV Hit Generation Library 1 (HGL1) against asexual blood stage Plasmodium falciparum ,using a nano luciferase reporter read-out” (2022).

The subject of the test is Plasmodium falciparum. Nature of the test: Primary screen in NF54 nanoGlo assay, in single point, at 2uM, 72h; a lower Z score goes with more inhibition. The class given is functional, Erythrocyte. The settings on record: timepoint 72 hour.
In the case of `Cc1cnn(CCCNC(=O)C[C@H]2COCCN2Cc2ccc(C)o2)c1`, the “% Inhibition” value was -20% and the Z score was 2.24.
For `Cn1cc(C(=O)N[C@H]2CCN(c3ccc(F)c(Cl)c3)C2)cn1` the same measures were -3% and 0.57.
For `Cc1cc(O)nc([C@H](C)N(C)CC2CCOCC2)n1`, in that order: -12% and 1.59.
Take `O=C(NCCc1ccc(Cl)cc1)c1ccc(Cn2c(=O)[nH]c3ccccc3c2=O)cc1`: the “% Inhibition” value is given as -9% and the Z score is given as 1.68.
In the case of `COc1ccc(-c2cc(C(F)(F)F)nc(-n3nc(-c4cccc(OC)c4)c(Cl)c3-c3cccc(OC)c3)n2)cc1`, the “% Inhibition” value came out at 91% and the Z score is -10.21.
For `CN(CC(=O)NCCCc1ccco1)c1nnc(N2CCCC2=O)s1`, in that order: -11% and 2.07.
For `CC(C)(C)c1ncc(-c2cc(F)cc3cccnc23)[nH]1`, in that order: -16% and 1.82.
For `CC(C)CCn1nnnc1[C@]1(N(C)C)CCCN(C(=O)c2cccn2C)C1` the same measures were 92% and 1.07.
Regarding `COc1ccc(Cc2n[nH]c3c2CN(Cc2nccs2)CC3)cc1OC`, the “% Inhibition” value came out at 6% and the Z score is listed as -0.85.
For `COCCN(CCOC)C(=O)c1cnn(C)c1`, in that order: -6% and 0.88.
For `CC(C)C(=O)N1CCN(c2ccc(Br)cc2)C(=O)[C@@H]1C`, in that order: -12% and 1.14.
For `CN(C)c1nc(N[C@H]2CCS(=O)(=O)C2)ncc1F` the same measures were -3% and 0.33.
With `COc1cccc([C@H]2C[C@H](N(C)C(=O)CCCC(F)(F)F)C2)c1`, the “% Inhibition” value stood at 5% and the Z score is -0.72.
For `O=C1CC(C(=O)N2CCCC2c2ccncc2)CN1c1ccccc1` (stereo not given), in that order: -8% and 1.05.
For the compound `CCOC(=O)c1nccc(C#N)c1Cl`, the “% Inhibition” value is reported as 40% and the Z score is reported as -5.19.
For `CN1CCC(NC(=O)NCC2(CO)CCC2)C1c1ccccc1` (stereo not given), in that order: -12% and 2.33.
`Cc1ccc(C(=O)N2CCC3(CCc4nn(Cc5ccccc5)c(=O)n4CC3)CC2)s1`: the “% Inhibition” value is -7% and the Z score worked out at 0.82.
In the case of `CC(=O)Nc1ccnc(Cc2ccccc2)n1`, the “% Inhibition” value is given as -8% and the Z score is given as 1.29.
In the case of `CCCN(CCC)C[C@H](O)COc1c(Cl)cccc1Cl`, the “% Inhibition” value was -6% and the Z score is 0.67.
As for `COc1ccc(-c2c(-c3ccc(Cl)cc3)[nH]c3c2c(=O)[nH]c(=O)n3C)cc1`, the “% Inhibition” value amounted to -5% and the Z score was 0.54.
Take `Cc1cccc(-n2c(=O)[nH]c3nc(N4CCCC4)ncc3c2=O)c1C`: the “% Inhibition” value is given as -4% and the Z score is 0.62.
For `CCc1ccc(-c2cc3n(n2)C[C@@](C)(C(=O)NC2CCCCC2)N(c2cc(C)cc(C)c2)C3=O)cc1`, in that order: 71% and -11.34.
As to `COc1ccc(-c2cc3n(n2)C[C@@](C)(C(=O)NCc2ccccc2)N(Cc2ccccc2Cl)C3=O)cc1`, the “% Inhibition” value was determined as 17% and the Z score was -2.69.
For `COCCC(CNC(C)c1nccnc1C)NC(=O)OC(C)(C)C` (stereo not given), in that order: -12% and 1.51.
For `CCn1c(=O)sc2cc(NC(=O)c3ccc(C)cc3)ccc21` the same measures were 5% and -0.91.
For `Cc1ccc(OCC(=O)Nc2noc(-c3ccc(F)cc3)n2)cc1`, in that order: -8% and 1.23.
`O=C(c1cccc(-n2cnnn2)c1)N1CCn2c1nc1ccccc12`: the “% Inhibition” value is 2% and the Z score was -0.23.
For `O=S(=O)(c1ccc(Cl)s1)N1CCc2nc(-c3ccc(Cl)cc3)ncc2C1`, the “% Inhibition” value turned out to be -11% and the Z score is on record as 1.78.
For `CC(C)c1ccc2ncnc(N[C@H]3CCc4[nH]cnc4C3)c2c1`, in that order: 96% and -17.94.
For the compound `COc1ccc(-c2cc(N3CC[C@H](NC(=O)c4ccc(C)cc4)C3)[nH]n2)cc1`, the “% Inhibition” value came out at -10% and the Z score is 1.05.
For `CCC[N+]1(CC#C[C@@](O)(c2ccccc2)C2(C)CCCC2)CCCCC1` the same measures were 51% and -4.55.
For `O=C(Cc1ccccc1Cl)N1CC[C@H](Oc2ccc3ccccc3n2)C1`, in that order: -5% and 0.96.
For `Cn1c(C(=O)N2CC[C@H](N)C2)ccc1-c1ccccc1Br`, in that order: 0% and 0.05.
For `O[C@@H](CNCCCn1ccnc1)COc1ccc(Cl)cc1Cl`, the “% Inhibition” value is reported as 26% and the Z score is reported as -2.66.
For `Cc1cc(C)c(NC(=O)OCc2cccc3cccnc23)c(C)c1`, in that order: 88% and -13.23.
For `CCC(C(=O)Nc1ccc2c(c1)CN(CCc1ccccc1)C(=O)C(C)O2)c1ccccc1` (stereo not given) the same measures were -7% and 0.66.
For `Cc1c(F)cccc1C(=O)N(C)Cc1cc(C2CC2)on1`, in that order: 1% and -0.14.
Take `C#CCNC(=O)c1ccc(N[C@@H](C)COC)nc1`: the “% Inhibition” value was -9% and the Z score is 1.46.
For the compound `Cc1c(C(=O)NC2CC2)cc(-c2ccccc2)n1C`, the “% Inhibition” value was 55% and the Z score is 0.53.
For `Cn1cnc2c1CCN(C[C@H](O)c1ccccc1Cl)C2` the same measures were 0% and 0.04.
